Screening data as filed in PubChem BioAssay.
The full list was thinned out, with hits kept by preference.
TTR transcr act = TTR transcription activation, primary screen; activation, % at 16.7 µM; 1.3% of 92,000 active; AID 1117267; SH-SY5Y TTR promoter Gaussia luciferase, luminescence; 100% = recombinant luciferase protein wells;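 active means activation above the mean of all tested compounds plus 3 SD, cut at about 9.5% in these data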;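 further: cells exposed to compounds for one day before reading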
HuH7 TTR inh = counter-screen for TTR activators: TTR transcription inhibitors in HuH7 cells; shares compounds with TTR transcr act; HuH7 TTR promoter-Gaussia luciferase reporter, luminescence; inhibition, % at 16.7 µM; 4% of 1,100 active;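 active means average inhibition above the solvent-only control wells' mean plus 3 SD, cut at about 15% in these data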;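 further: inhibitors lower well luminescence so higher value means more inhibition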
TTR up confirm = confirmation of human transthyretin transcription activators; activation, % at 16.7 µM; 1,100 tested, under 10 active; shares compounds with TTR transcr act; SHSY5Y TTR promoter Gaussia luciferase, luminescence; 100% = purified Lucia enzyme wells, no cells;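 active means mean activation above a set limit taken from the earlier primary screen, cut at about 11% in these data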
Hits are given with their value.

`CCNc1nc(NC(C)CC)nc(Oc2ccc(OCC)nn2)n1` (stereo not drawn) gave TTR transcr act 12.6, HuH7 TTR inh inactive and TTR up confirm inactive.
For COCCn1cnc2c1c(=O)n(CC(=O)Nc1cc(C)on1)c(=O)n2Cc1ccccc1 the results were TTR transcr act 15.6, HuH7 TTR inh inactive and TTR up confirm inactive.
`O=C(Nc1cccc(Br)c1)OC1CC2CC1[C@H]1CCCCN1[C@H]2Cc1ccccc1` (stereo partly drawn) gave TTR transcr act inactive.
`COc1ccc(CN2C(=O)CSCCC2(C)c2nnnn2-c2c(C)cccc2C)cc1` (stereo not drawn) gave TTR transcr act inactive.
For Cc1nc(-c2nnc(SCC(=O)Nc3ccc(Cl)cc3)n2C)cs1 the results were TTR transcr act 23, HuH7 TTR inh inactive and TTR up confirm inactive.
For O=S1(=O)CCSC[C@@H](CNCc2ccco2)N1 the results were TTR transcr act inactive.
CC(=O)c1cc(-c2ccc([N+](=O)[O-])cc2)c(=O)n2c1CCC2 was read as TTR transcr act inactive.
`O=C(O)Cn1cc(C(=S)N2CCCCC2)c2ccccc21` gave TTR transcr act inactive.
For CCOc1ccc(S(=O)(=O)n2ccc(C)n2)cc1 the results were TTR transcr act inactive.
For COc1ccc(Cl)cc1C(=O)NNC(=O)COC(=O)c1cccs1 the results were TTR transcr act 10, HuH7 TTR inh inactive and TTR up confirm inactive.
For O=C(Nc1ccccc1)NC1CCCCCCC1 the results were TTR transcr act inactive.
Screening O=C1CC(c2ccccc2)CC(=O)N1c1ccccc1 returned TTR transcr act inactive.
CC1CCCN(CC(=O)N2c3ccccc3Sc3ccccc32)C1 (stereo not drawn) was read as TTR transcr act 15.1, HuH7 TTR inh inactive and TTR up confirm inactive.
For COC(=O)[C@]12C[C@H](CC(=O)NCc3cccc(C(F)(F)F)c3)C(=O)N(Cc3ccc(Cl)cc3Cl)C1=C[C@H](COCc1ccccc1)O[C@@H]2C the results were TTR transcr act inactive.
For O=C(N1CCC(C(O)(c2ccccc2)c2ccccc2)CC1)n1ncc(C(O)(c2ccccc2)c2ccccc2)n1 the results were TTR transcr act inactive.
C[C@H]1[C@@H](OC(=O)Nc2ccccc2Cl)CC[C@@]23CCCN2C(=O)CCC[C@@H]13 was read as TTR transcr act inactive.
CCOC(=O)c1ccccc1S(=O)(=O)N1CCN(c2nc(-c3cccs3)nc3ccccc23)CC1 was read as TTR transcr act inactive.
`Cc1ccsc1-c1nc(C(N)=O)c2[nH]c(=O)n(-c3ccc(Cl)cc3)c2n1` gave TTR transcr act inactive.
`Cn1nnnc1Sc1ncnc2scc(-c3cnc(N)nc3)c12` gave TTR transcr act inactive.
`COC(=O)c1ccc(NC(=O)c2cccnc2)cc1` gave TTR transcr act inactive.
Screening Cc1cc(N2CCOc3ccccc32)nc2ccccc12 returned TTR transcr act inactive.
Screening CC[C@@]1(c2ccc(C)cc2)C(=O)N(C(=O)OC(C)C)N1C(=O)OC(C)C returned TTR transcr act inactive.
`Cn1cccc1/C=N/NC(=O)C(O)c1ccccc1` (stereo not drawn) gave TTR transcr act 25, HuH7 TTR inh inactive and TTR up confirm inactive.
C[C@@H]1CN([C@H](C)CO)C(=O)CCCn2cc(nn2)CO[C@H]1CN(C)S(=O)(=O)c1ccc(Oc2ccccc2)cc1 was read as TTR transcr act 17, HuH7 TTR inh inactive and TTR up confirm inactive.
COc1ccc(CCNC(=O)Cn2nnc(-c3ccccc3F)n2)cc1OC was read as TTR transcr act inactive.
COC(=O)C[C@@H]1CC[C@@H]2[C@@H](COc3ccc(NC(=O)Nc4ccccc4)cc3C(=O)N2C)O1 was read as TTR transcr act inactive.
For CC(C)(C)N1NC2(CCCCC2)NC1=S the results were TTR transcr act 11.8, HuH7 TTR inh inactive and TTR up confirm inactive.
Screening O=C(NC1CCC1)O[C@H]1CC[C@@]23CCCN2C(=O)CCC[C@H]3C1 returned TTR transcr act inactive.
Screening O=c1ccn(C2CC(O)C(COC(c3ccccc3)(c3ccccc3)c3ccccc3)O2)c(=O)[nH]1 (stereo not drawn) returned TTR transcr act inactive.
`COc1ccc(/C=N/N2CCN(C)CC2)c(OC)c1OC` gave TTR transcr act inactive.
Screening Cc1ccc(CC(=O)NCc2ccc3c(c2)OCO3)cc1 returned TTR transcr act inactive.
O=C(Cn1cnc2c(nnn2Cc2ccc(F)cc2)c1=O)NCc1ccc(F)cc1 was read as TTR transcr act inactive.
CCOC(=O)NC(CC(=O)O)c1ccc(OCC)cc1 (stereo not drawn) was read as TTR transcr act inactive.
For COc1ccc(C2c3ccccc3NC3C2C(=O)N(Cc2ccc(OC)cc2OC)[C@H]3Cc2ccccc2)cc1 (stereo partly drawn) the results were TTR transcr act inactive.
Screening COc1ccc(/C=N/NC(=O)c2cccc(OC(F)(F)C(F)F)c2)c(OC)c1OC returned TTR transcr act inactive.
`Cc1ccc(OCCOc2c(Cl)cc(Cl)cc2Cl)c([N+](=O)[O-])n1` gave TTR transcr act inactive.
`COc1ccc(/C=C(\C#N)C(=O)Nc2cc(C)c(Cl)cc2OC)cc1O` gave TTR transcr act 12.5, HuH7 TTR inh inactive and TTR up confirm inactive.
For CCC[C@H]1[C@@H](NC(=O)c2ccc(OC)cc2)CC[C@@]23CCCN2C(=O)CCC[C@@H]13 the results were TTR transcr act inactive.
`COc1ccc(S[C@]2(C(=O)N3CCN(c4ncccn4)CC3)CC(=O)N(C(=O)C3CC3)[C@@H]2c2ccc(OC)cc2)cc1` gave TTR transcr act inactive.
For Cc1cc(NC(=O)c2cccc(F)c2)no1 the results were TTR transcr act inactive.
C[C@H]1[C@H](c2ccccc2)Oc2cccc(NCCc3ccccc3)c2S(=O)(=O)N1Cc1cccc(Cl)c1 was read as TTR transcr act inactive.
`O=C(c1ccccc1)N(Cc1nc2ccccc2c(=O)[nH]1)C1CCCC1` gave TTR transcr act inactive.
`CN=C1S/C(=C/c2cc(C)n(-c3cc(C)ccc3OC)c2C)C(=O)N1C` gave TTR transcr act inactive.
Cc1nc2ccccn2c1C(O)(c1ccccc1)c1ccccc1 was read as TTR transcr act inactive.
Screening Cc1cc(C(F)F)n2nc(C(=O)O)nc2n1 returned TTR transcr act inactive.
For CCC(=O)OCCCN1CCC2(CCCCC2)C1=O the results were TTR transcr act inactive.
`CC(=O)c1cc(-c2ccc(-c3cc(C(=O)O)c4ccccc4n3)cc2)c(=O)n2c1CCC2` gave TTR transcr act inactive.
For O=S(=O)(Oc1ccccc1-c1ccccc1)c1ccccc1 the results were TTR transcr act inactive.
For COC(=O)[C@]12C[C@H](CC(=O)NCCCN3CCCC3=O)C(=O)N(CCc3ccc(OC)c(OC)c3)C1=C[C@H](C(C)C)O[C@@H]2C1CC1 the results were TTR transcr act inactive.
CCC[C@H]1OC(=O)[C@@H]2CCCN2C(=O)[C@H]([C@H](C)Cc2ccccc2)NC(=O)[C@@H]2CCCN2C(=O)[C@@H]2CCCN2C(=O)[C@H](C(C)C)OC(=O)[C@@H]2CCCN2C(=O)[C@H](C(C)C)NC(=O)C1(C)C was read as TTR transcr act inactive.
For COc1cccc2cc(C(C)N(CCCN3CCOCC3)C(=S)Nc3ccccc3C)oc12 (stereo not drawn) the results were TTR transcr act 14.0, HuH7 TTR inh inactive and TTR up confirm inactive.
Screening Cc1ccc(NS(=O)(=O)c2cc3c(cc2Cl)NC(=O)CO3)cc1C returned TTR transcr act inactive.
`CC(=O)N/C(=C\c1ccccc1)C(=O)OCC(=O)NC(=O)c1ccccc1` gave TTR transcr act 15.0, HuH7 TTR inh inactive and TTR up confirm inactive.
Screening CCCSc1ncnc2[nH]ncc12 returned TTR transcr act 13, HuH7 TTR inh inactive and TTR up confirm inactive.
FC(F)(F)c1ccccc1-n1c(-c2cnccn2)n[nH]c1=S was read as TTR transcr act inactive.
